The values that follow come from PubChem BioAssay (NCI).

Among the test systems are UACC-62 melanoma; TK-10 renal; SK-MEL-28 melanoma; EKVX NSCLC; CAKI-1 renal.
Common to all, as to assay: NCI-60 one-dose screen, 48 h (100 = growth as untreated, 0 = no growth, -100 = all killed)
Conditions in all cases: 10 µM unless noted

Where “and” joins values, the source holds several entries; their conditions need not be identical. Equal entries are not always repeated. This is part of a sample that, as a whole, favours compounds with a hit. Of some 83,000 tested, about 20% had one in any assay.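 Testing used 96-well plates and a 48-hour single-concentration exposure. Example: -40 means 40% of the starting cells died.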 Calls of active or inactive are those of the source. Rule for the calls: active = growth percent below 10; inactive = the rest.

For the compound `COc1c(OC)c(OC)c2c(c1OC)c(=O)c1ccccc1n2C`, the growth is 38.1% [100 µM] (inactive) and -44.4% [100 µM] (active) in the experiment with UACC-62 melanoma; 87.4% [100 µM] (inactive) and 35% [100 µM] (inactive) in the experiment with TK-10 renal.

For `C/C(=C\COc1cc(O)c2c(c1)C(=O)c1cc(C)cc(O)c1C2=O)CCC1OC1(C)C` (configuration not stated), the growth in the experiment with UACC-62 melanoma was 41.3% [100 µM] (inactive) and 6.17% [100 µM] (active); with TK-10 renal it was 42.6% [100 µM] (inactive) and 20.6% [100 µM] (inactive).

As to `C=C(C)C(=O)OC1CC2(C)OC(=CC2=O)C(C)CC2OC(=O)C(=C)C12` (configuration not stated), the growth was -97% [100 µM] (active) with UACC-62 melanoma and -96.8% [100 µM] (active) with TK-10 renal.

`CCC(C)C1(O)OC2CC3(C)OC(=CC3=O)/C(C)=C\C3OC(=O)C1(C)C32` (configuration not stated): the growth was -34.4% [100 µM] (active) and -100% [100 µM] (active) in the experiment with UACC-62 melanoma; 41.8% [100 µM] (inactive) and -90.7% [100 µM] (active) with TK-10 renal.

Regarding `CCCCCCCCOC(=O)C12Oc3ccc(-c4ccc5c(c4O)C(O)=C4C(=O)CC(C)C(O)C4(C(=O)OCCCCCCCC)O5)c(O)c3C(O)=C1C(=O)CC(C)C2O` (configuration not stated), the growth was -66.7% [100 µM] (active) and -97.2% [100 µM] (active) in the experiment on UACC-62 melanoma; -21.8% [100 µM] (active) and -100% [100 µM] (active) in the experiment with TK-10 renal.

Turning to `CNc1nc2c(C)ccc3[nH]c(N(C)C)nc3c-2n1`, the growth is 30.8% [100 µM] (inactive) and 2.14% [100 µM] (active) with UACC-62 melanoma; 60% [100 µM] (inactive) and 12.5% [100 µM] (inactive) in the experiment with TK-10 renal.

Consider `CC1=CC(=O)c2ccc(C)cc2C1=O`, for which the growth is -90.3% [100 µM] (active) and -100% [100 µM] (active) in the experiment with UACC-62 melanoma; -100% [100 µM] (active) in the experiment on TK-10 renal.

In the case of `Nc1ccn(C2OC(CO)C(O)C2O)c(=O)n1` (configuration not stated), the growth in the experiment on SK-MEL-28 melanoma was 58.1% (inactive) and 105% (inactive) and 110% (inactive); with EKVX NSCLC, 99.2% (inactive) [middle of 4 runs]; in the experiment on CAKI-1 renal, 26.9% (inactive) and 4.29% (active) and 95.4% (inactive).
